The source made the active and inactive calls. How the source made its calls: active means hit-call score of the fitted dose curve at least 0.9, where 1 is the maximum; inactive means score below 0.9.

The target of assay [1] is Transcription factor E2F1 (Homo sapiens) (UniProt Q01094). Nature of the assay: ATG_E2F_CIS: Attagene CIS-FACTORIAL HepG2 Assay for human E2F Transcription Factor 1 (AID 2282935). To be noted: HepG2 Attagene cis-reporter, E2F reporter RNA transcripts; actives raise or lower the signal. The gist of the method: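 In this cis-factorial format, endogenous factor activity drives transfected reporters in HepG2; transcripts collected at 24 h are quantified by fluorescence after RT-PCR and capillary separation.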
Sequence of Transcription factor E2F1 (Homo sapiens) (Q01094 whole entry, looked up): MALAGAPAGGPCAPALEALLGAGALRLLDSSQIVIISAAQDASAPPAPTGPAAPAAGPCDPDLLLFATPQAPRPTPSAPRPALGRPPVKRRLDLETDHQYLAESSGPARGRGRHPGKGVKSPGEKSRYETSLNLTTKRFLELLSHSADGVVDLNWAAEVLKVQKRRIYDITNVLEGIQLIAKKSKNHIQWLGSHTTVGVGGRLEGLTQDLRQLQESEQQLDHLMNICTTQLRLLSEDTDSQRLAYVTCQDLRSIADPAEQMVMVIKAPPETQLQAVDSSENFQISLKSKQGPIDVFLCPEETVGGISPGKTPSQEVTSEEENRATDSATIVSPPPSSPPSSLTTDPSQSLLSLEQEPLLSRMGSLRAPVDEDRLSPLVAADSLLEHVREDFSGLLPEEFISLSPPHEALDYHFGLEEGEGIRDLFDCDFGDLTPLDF

A short description of assay [2]: ATG_E_Box_CIS: Attagene CIS-FACTORIAL HepG2 Assay for human Enhancer Box (E-box) (AID 2282936). Particulars: HepG2 E-box cis-reporter transcription, actives raise or lower the signal. The gist of the method: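 Measured 24 h post-dosing in HepG2 cells transfected with multiple cis-regulated reporter units, signal being reporter mRNA induction detected by fluorescent RT-PCR with capillary electrophoresis; gain or loss fitted against DMSO.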

Assay [3] is described as follows: ATG_M_61_CIS: Attagene CIS-FACTORIAL HepG2 Assay for M61 Transcription Factor (Internal Marker) (AID 2282937). To be noted: HepG2 Attagene CIS-FACTORIAL M61 internal marker reporter; actives raise or lower the signal. In a few lines:
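Multiplexed reporter mRNA assay, HepG2 human hepatoma cells, 24 h treatment. Signal: FAM-labelled, HpaI-digested RT-PCR fragments by CE. Fit: bidirectional, baseline DMSO.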

Assay [4] can be described thus: ATG_EGR_CIS: Attagene CIS-FACTORIAL HepG2 Assay for human Early Growth Response 1 (EGR1) (AID 2282938). To be noted: HepG2 Attagene CIS-FACTORIAL EGR reporter mRNA; actives raise or lower the signal. In a few lines: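 Multiplexed cis-reporter system in human hepatoma HepG2 cells, transiently transfected. Cells are dosed for 24 h; reporter transcripts are amplified, fluorescently tagged and sized by capillary electrophoresis, with DMSO as negative control.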

Assay [5] can be described thus: ATG_ERE_CIS: Attagene CIS-FACTORIAL HepG2 Assay for Estrogen Response Element (ERE) (AID 2282940). Particulars: HepG2 ERE cis-reporter, Attagene RNA transcript; actives raise or lower the signal. In a few lines: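 Fluorescence of capillary-separated, FAM-labelled reporter cDNA fragments indicates reporter mRNA levels in HepG2 cells exposed to chemicals for 24 h. Transient transfection with cis-regulated units; data fitted in both directions against DMSO.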

A short description of assay [6]: ATG_Ets_CIS: Attagene CIS-FACTORIAL HepG2 Assay for human Erythroblast Transformation Specific (ETS) (AID 2282941). Particulars: HepG2 ETS cis-reporter transcription, actives raise or lower the signal. In a few lines: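 Endogenous transcription factor activity read as reporter mRNA via RT-PCR and capillary electrophoresis, with gain or loss fitted bidirectionally against DMSO. Human HepG2 liver cells, transiently transfected CIS reporter constructs, 24 h exposure.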

Assay [7] concerns the target Hepatocyte nuclear factor 3-beta (Homo sapiens) (UniProt Q9Y261). Description: ATG_FoxA2_CIS: Attagene CIS-FACTORIAL HepG2 Assay for human Forkhead box A2 (FOXA2) (AID 2282942). To be noted: HepG2 cis-reporter transcription factor activity, 24 h; actives raise or lower the signal. The gist of the method: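 Multiplexed cis-element reporter assay in transiently transfected HepG2. Twenty-four hours post-dosing, RNA was reverse-transcribed, amplified, FAM-labelled, HpaI-digested and separated by CE. Activity gain or loss relative to DMSO.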

Assay [8] is described as follows: ATG_FoxO_CIS: Attagene CIS-FACTORIAL HepG2 Assay for human Forkhead box O (FoxO) (AID 2282943). Particulars: HepG2 Attagene cis-reporter, FoxO element, mRNA; actives raise or lower the signal. The gist of the method:
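Values reflect reporter mRNA induction or loss in HepG2 cells 24 h post-dosing, fitted bidirectionally with DMSO as negative control and baseline. Detection used RT-PCR and fluorescence capillary electrophoresis.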

Assay [9] is described as follows: ATG_GATA_CIS: Attagene CIS-FACTORIAL HepG2 Assay for human GATA Binding Protein (AID 2282944). Particulars: HepG2 GATA cis-element reporter, Attagene multiplex mRNA; actives raise or lower the signal. In a few lines:
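After transfecting HepG2 cells with multiple cis-regulated reporter units, chemicals are dosed for 24 h; isolated RNA undergoes RT-PCR and fluorescent labeling before capillary electrophoresis, with activity expressed against DMSO.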

Sequence of Hepatocyte nuclear factor 3-beta (Homo sapiens) (Q9Y261 whole entry, looked up): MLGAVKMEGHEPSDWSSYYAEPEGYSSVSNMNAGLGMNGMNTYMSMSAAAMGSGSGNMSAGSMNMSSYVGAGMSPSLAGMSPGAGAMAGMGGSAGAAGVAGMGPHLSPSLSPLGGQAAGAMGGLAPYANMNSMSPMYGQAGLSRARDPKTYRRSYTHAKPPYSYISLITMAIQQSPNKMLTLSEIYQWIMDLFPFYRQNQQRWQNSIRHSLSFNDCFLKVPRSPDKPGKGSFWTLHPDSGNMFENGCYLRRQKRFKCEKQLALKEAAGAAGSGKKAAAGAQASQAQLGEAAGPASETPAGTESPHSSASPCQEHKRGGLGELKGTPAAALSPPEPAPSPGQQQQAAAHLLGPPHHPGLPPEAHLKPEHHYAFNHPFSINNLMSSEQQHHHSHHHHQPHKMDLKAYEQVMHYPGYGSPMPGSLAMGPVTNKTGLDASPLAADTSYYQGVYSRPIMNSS

Consider `Clc1nc(Cl)nc(Nc2ccccc2Cl)n1`, for which the call in assay [1], in assay [2], in assay [3], in assay [4], in [5] and in [6] was inactive. In addition, the compound was called inactive in assay [7], in assay [8] and in [9].

With `CCOc1cc(C(C)(C)C)ccc1C1COC(c2c(F)cccc2F)=N1` (stereo unspecified), the call in assay [1], in [2], in [3], in assay [4], in assay [5] and in [6] was inactive. The compound was classed as inactive in assay [7], in assay [8] and in assay [9].

`COc1cc(Cl)c(OC)cc1Cl`: the outcome in [1], in assay [2], in assay [3], in assay [4], in assay [5] and in assay [6] was inactive. The outcome in [7], in assay [8] and in [9] was inactive.

Turning to `Cn1c(-c2ccccc2)cc(-c2ccccc2)[n+]1C`, the result in [1], in assay [2], in [3], in assay [4], in [5] and in assay [6] was inactive. For the same compound, the outcome in assay [7], in [8] and in [9] was inactive.

The AC50 is the midpoint of the concentration-response curve, whichever way the signal moves. In the case of `CC(C)(C)C(=O)C(Oc1ccc(Cl)cc1)n1cncn1` (stereo unspecified), the result in [1], in assay [2], in [3], in assay [4], in assay [6] and in assay [7] was inactive. Also, the compound was classed as inactive in assay [8] and in assay [9]. Moreover, the AC50 in [5] is 20 µM (active).

Consider `CCN(CC)c1nc(C)cc(OP(=S)(OC)OC)n1`, for which the compound was classed as inactive in [1], in assay [2], in assay [3], in assay [6], in assay [7] and in assay [8]. The result in [9] was inactive. For the same compound, the AC50 in assay [4] is 50 µM (active); in assay [5], 12.7 µM (active).

In the case of `CO/N=C(/C1=NOCCO1)c1ccccc1Oc1ncnc(Oc2ccccc2Cl)c1F`, the outcome in [1], in assay [2], in assay [3], in assay [5], in assay [6] and in assay [7] was inactive. In addition, the call in assay [8] and in assay [9] was inactive. Further, the AC50 in [4] is 2.61 µM (active).

Take `N#CN=C1SCCN1Cc1ccc(Cl)nc1`: the outcome in assay [1], in assay [2], in assay [3], in assay [4], in [5] and in [6] was inactive. Moreover, the outcome in [7], in assay [8] and in [9] was inactive.

As for `CNC(=O)Oc1cccc2ccccc12`, the compound was classed as inactive in [1], in assay [3], in assay [4], in assay [6], in assay [7] and in [8]. For the same compound, in assay [9], the result was inactive. The AC50 in [2] was 9.92 µM (active); in assay [5], 50 µM (active).

Regarding `COCC(C)N(C(=O)CCl)c1c(C)csc1C` (stereo unspecified), the result in [1], in assay [2], in assay [3], in assay [4], in [5] and in assay [6] was inactive. Besides, the compound was classed as inactive in assay [7], in assay [8] and in [9].

On to `CC(C)Nc1nc(Cl)nc(NC(C)C)n1`, for which the compound was classed as inactive in [1], in [2], in assay [3], in assay [4], in assay [5] and in assay [6]. Moreover, the call in assay [7], in assay [8] and in assay [9] was inactive.

Turning to `CCN(CC)C(=O)C(C)Oc1cccc2ccccc12` (stereo unspecified), the call in assay [1], in assay [2], in assay [3], in assay [4], in [6] and in assay [7] was inactive. In addition, the compound was called inactive in assay [8] and in assay [9]. In assay [5], the AC50 was 25.2 µM (active).

As for `Cc1nc(N(C)C)nc(OC(=O)N(C)C)c1C`, the outcome in assay [1], in [2], in assay [3], in assay [4], in assay [5] and in assay [6] was inactive. In addition, the result in assay [7], in [8] and in assay [9] was inactive.

Take `CC(C)N1C(=O)N(c2ccccc2)CSC1=NC(C)(C)C`: the compound was classed as inactive in assay [1], in [2], in assay [3], in [4], in assay [5] and in [6]. For the same compound, the outcome in [7], in assay [8] and in [9] was inactive.

Turning to `C=CCOC(=O)C(C)(C)OC(=O)c1cc(-n2c(=O)cc(C(F)(F)F)n(C)c2=O)ccc1Cl`, the outcome in [1], in assay [2], in assay [3], in assay [4], in assay [5] and in assay [6] was inactive. Moreover, the result in assay [7], in [8] and in [9] was inactive.

Consider `CCCCC(O)(Cn1cncn1)c1ccc(Cl)cc1Cl` (stereo unspecified), for which the compound was classed as inactive in assay [1], in [3], in assay [6], in assay [7], in assay [8] and in assay [9]. Moreover, the AC50 in [2] is 50 µM (active); in [4], 50 µM (active); in [5] it was 12.6 µM (active).

For `COC(=O)N(C(=O)N1CO[C@@]2(C(=O)OC)Cc3cc(Cl)ccc3C2=N1)c1ccc(OC(F)(F)F)cc1`, the compound was classed as inactive in [1], in [2], in assay [3], in [4], in assay [5] and in assay [6]. Further, the compound was classed as inactive in assay [7], in assay [8] and in assay [9].

`COc1ccc(-c2ccccc2)cc1NNC(=O)OC(C)C`: the compound was classed as inactive in [1], in assay [2], in [3], in [4], in assay [5] and in assay [6]. Moreover, the result in assay [7], in assay [8] and in [9] was inactive.

On to `N#Cc1c(Cl)cccc1Cl`, for which the compound was called inactive in assay [1], in assay [2], in assay [3], in assay [4], in assay [5] and in [6]. Also, the compound was classed as inactive in assay [7], in assay [8] and in [9].

The values are drawn from PubChem BioAssay (EPA / NIEHS).
